Assay outcomes from PubChem BioAssay.
15-hLO-2 inh = 15-hLO-2 (ALOX15B) enzyme inhibition | 110,000 compounds, 0.56% hits | O15296 | purified 15hLO-2, xylenol orange hydroperoxide absorbance | AID 881 | Potency, µM (doses to about 57.1 µM), without a hit: top-dose activity change, negative = inhibition, hits mostly inhibitors; also: nearly all actives have a fitted effect of over 60% in size
Target sequence (O15296 whole entry, looked up): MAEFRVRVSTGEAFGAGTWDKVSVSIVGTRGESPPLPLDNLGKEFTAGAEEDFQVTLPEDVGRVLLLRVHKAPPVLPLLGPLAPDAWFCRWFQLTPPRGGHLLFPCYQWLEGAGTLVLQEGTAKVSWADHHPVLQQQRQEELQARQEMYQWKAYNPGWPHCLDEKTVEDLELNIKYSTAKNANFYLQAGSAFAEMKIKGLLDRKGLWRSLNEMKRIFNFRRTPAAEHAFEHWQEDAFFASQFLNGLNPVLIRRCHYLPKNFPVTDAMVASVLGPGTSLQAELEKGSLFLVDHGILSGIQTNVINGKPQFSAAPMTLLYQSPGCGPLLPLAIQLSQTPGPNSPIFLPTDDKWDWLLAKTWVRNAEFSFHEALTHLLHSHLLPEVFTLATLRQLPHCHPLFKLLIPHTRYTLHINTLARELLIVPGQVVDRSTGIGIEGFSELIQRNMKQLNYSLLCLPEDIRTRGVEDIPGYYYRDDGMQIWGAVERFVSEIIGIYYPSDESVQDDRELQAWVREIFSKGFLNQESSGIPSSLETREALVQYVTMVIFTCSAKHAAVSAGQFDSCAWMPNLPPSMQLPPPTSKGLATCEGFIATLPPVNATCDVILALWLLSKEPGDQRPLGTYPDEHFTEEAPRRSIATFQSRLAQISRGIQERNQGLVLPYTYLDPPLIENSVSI
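Purified human 15hLO-2 (50 nM) preincubated 15 min with compound, then 45 uM arachidonic acid for 90 min at RT in 25 mM Hepes pH 7.5, 0.01% Triton X-100. Hydroperoxide detected by Fe-xylenol orange; 573/405 nm absorbance ratio.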
ALOX12 inhib = 12-hLO (ALOX12) enzyme inhibition; purified 12-hLO, xylenol orange hydroperoxide absorbance; 150,000 compounds, 0.12% hits; Potency, µM (titrated, usually from 57.1 µM), for the others: at the top dose activity change, negative = inhibition, most hits filed as inhibitors; AID 1452; P18054; also: nearly all actives have a fitted effect of over 55% in size
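Xylenol orange chromogenic assay: hydroperoxide from 12hLO oxidises Fe(II), giving red-shifted Fe(III)-XO absorbance. Conditions: 150 nM enzyme, 40 uM arachidonic acid, 25 mM Hepes pH 7.0, 0.01% Triton X-100, 30 min, room temperature.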
* = called active by the depositor; ? = inconclusive; / = not tested or not shown; [ ] = dose if it differs, or a comment. Only a selection was taken, and hits are over-represented in it overall. Calls follow the shape of the dose curve; as a rule, active = well fitted curve in the direction sought with a large enough effect; inconclusive = small, poorly fitted or top-dose-only effect, or another doubt; inactive = no such curve, though single readings can be large; an effect the other way counts as inactive or inconclusive. % is scaled to controls: 0 for no effect and ±100 for the full control effect; potency is read from the fitted curve at half-maximal effect.

SMILES | 15-hLO-2 inh | ALOX12 inhib
Cc1ccc(-c2nnc(N3CCCCC3)c3ccccc23)cc1S(=O)(=O)N1CCN(C)CC1 | 4% | -4%
COC(=O)N1C(c2ccccc2)=Cc2ccccc2C1CC(C)=O (centres undefined) | / | 7%[11.4 µM]
NS(=O)(=O)c1ccc(S(=O)(=O)N2CCCC2)cc1 | -1% | 4%
CC1=C(C#N)c2nc(N)c(C#N)c(C)c2/C1=C\c1ccc(C)cc1 | 25µM* | -4%
COc1ccc(N2CSC3=C(C#N)C(c4ccc(OC)c(OC)c4)CC(=O)N3C2)c(OC)c1 (centres undefined) | ? | -6%
Cc1ccccc1NC(=S)NCc1ccc2[nH]c3c(c2c1)CCCC3 | / | 14µM*
COc1ccc(N2CSC3=C(C#N)C(c4cccs4)CC(=O)N3C2)cc1 (centres undefined) | 20µM* | ?
CCCCC/C=C\C/C=C\C/C=C\C/C=C\CCCC(=O)C(F)(F)F | ? | 7%[0.00818 µM]
O=C(O)c1ccc2cc(-c3ccc(O)c(C45CC6CC(CC(C6)C4)C5)c3)ccc2c1 | 7.9µM* | ?
CC(C)(C)c1cc(/C=C(\C#N)C(N)=S)cc(C(C)(C)C)c1O | 13µM* | -24%
CNc1ccc(O)cc1 | -15% | 7%
COc1ccccc1NS(=O)(=O)c1cc(C(=O)O)ccc1F | / | 0%
O=C(CSc1nnnn1-c1ccccc1)CC(=O)Nc1ccc(Cl)cc1 | -13% | 10µM*
O=C1C(=O)N(Cc2cccc([N+](=O)[O-])c2)c2ccccc21 | / | 1%
CCOc1cccc(CNc2ccc(O)cc2)c1OCc1ccc(Cl)cc1Cl | 1.6µM* | ?
C[C@H]1Cc2c(COc3ccccc3)nc3c(c2CO1)CN(S(=O)(=O)c1ccc(C#N)cc1)CC3 | / | 3%[11.4 µM]
C=CC1=C2C=C(C3CC3)N(CCCCO)C=C2C(=O)C(C)(OC(=O)c2ccco2)C1=O (centres undefined) | / | -1%[11.4 µM]
N#C/C(=C\c1ccc(O)c(O)c1)C(=O)c1ccc(O)c(O)c1 | -29% | ?
CCOc1cccc(CNCCO)c1OCc1ccc(Cl)cc1Cl | / | 1%
COc1ccc(N(C(=O)C(C)C)S(=O)(=O)c2ccc(Cl)cc2)cc1 | 6% | -13%
CCC(=O)N1C2=C(c3ccccc3[C@@H]1CC(=O)Nc1ccc3ccccc3c1)[C@@H]1C(=O)N(c3ccccc3)C(=O)[C@@H]1[C@H](C)C2 | / | -1%[11.4 µM]
CCCSc1nc(C)c(-c2csc(C(C#N)=C3CCCC3)n2)cc1C#N | 10µM* | -24%
S=C(Nc1ccccc1)Nc1nc2ccccc2n1CCOc1ccccc1 | ? | 20µM*
CCCCCCCC[N+](CCCCCCCC)(CCCCCCCC)CCCCCCCC | 32µM* | ?
COC(=O)C(C(=O)OC)[C@@H]1c2ccccc2[C@H]2C(=C[C@@H](C)[C@H]3C(=O)N(c4ccccc4)C(=O)[C@H]32)N1C(=O)OC | / | -5%[11.4 µM]
SMILES | 15-hLO-2 inh | ALOX12 inhib
Cc1ccc(N2C(N)=C(C#N)C(c3cccs3)C3=C2CC(C)(C)CC3=O)cc1 (centres undefined) | -14% | -5%
COc1ccc2nc3c(cc2c1)Cc1ccccc1-3 | -8% | -23%
S=C(NCCc1ccc(Cl)cc1)Nc1ccc(Cl)cc1Cl | / | 11µM*
O=S(=O)(NCCNC/C=C\c1ccc(Br)cc1)c1cccc2cnccc12 | 46% | -9%
C[C@@H](C(=O)O)c1ccc(C[C@@H]2CCCC2=O)cc1 | -4% | -4%
CCOC(=O)c1c(-c2ccc(-c3ccccc3)cc2)csc1NC(=O)C1C2CCC(O2)C1C(=O)O (centres undefined) | 20µM* | -6%
CCn1c2ccccc2c2cc(NC(=O)c3cc(OC)cc(OC)c3)ccc21 | / | 0%
COc1ccc(S(=O)(=O)/N=C2/C=CC(=O)C(C)=C2C)cc1 | 13µM* | -22%
CO[C@H]1/C=C/O[C@@]2(C)Oc3c(C)c(O)c4c(O)c(c(/C=N/N5CCN(C)CC5)c(O)c4c3C2=O)NC(=O)/C(C)=C\C=C\[C@H](C)[C@H](O)[C@@H](C)[C@@H](O)[C@@H](C)[C@H](OC(C)=O)[C@@H]1C | ? | -17%
C[C@@]12CC[C@H]3[C@H](CC=C4C[C@@H](O)CC[C@@]43C)[C@@H]1CC[C@@H]2N(CCO)CCO | -2%[11.4 µM] | 2%[11.4 µM]
COc1ccc(C2CC(=O)N3CN(c4ccc(C)c(Cl)c4)CSC3=C2C#N)cc1OC (centres undefined) | 25µM* | ?
COc1ccc(-c2cnn(-c3ccccc3)c2N)cc1OC | -4% | -2%
COCC(=O)N1CCc2nc(-c3ccccc3)c3c(c2C1)CO[C@@H](C)C3 | / | 6%[11.4 µM]
N#Cc1cc(Oc2cccc3cccnc23)c(-n2nnc3ccccc32)cc1C#N | ? | 10µM*
CCCCCCCCCCCCCCCCCCOC[C@@H](COP(=O)([O-])OCC[N+](C)(C)C)OC | 5% | 4%
CCCCCCc1c(O)c2ccccc2[nH]c1=O | -7%[11.4 µM] | 6%
CCn1c(C)cc(/C=C2\SC(=O)N(CC(=O)Nc3ccc(C)c(C)c3)C2=O)c1C | ? | 9%
COC(=O)C1=C(C(=O)OC)[C@@H]2N(C)c3ccccc3[C@@]23C[C@@H](C(=O)OC)N(S(=O)(=O)c2ccc(C#N)cc2)C3=N1 | / | -2%[11.4 µM]
S=C(NCCc1ccccc1)NC1CCCCCC1 | 25µM* | ?
COc1ccc(NC2CC(=O)N(C(C)C)C2=O)cc1 (centres undefined) | -4% | -16%
CC1=NOC(=O)/C1=C/c1ccc(-c2ccc(Cl)cc2)o1 | 7.9µM* | ?
CC[C@H](c1ccc(O)cc1)[C@@H](CC)c1ccc(O)cc1 | 10µM* | -20%[25.6 µM]
O=C(Nc1ccccc1)c1ccc(Cc2nc3ccccc3[nH]2)cc1 | / | 0%
Nc1nc(Cl)nc2c1ncn2[C@@H]1O[C@@H](COP(=O)(O)OP(=O)(O)OP(=O)(O)O)[C@@H](O)[C@H]1O | 3% | -3%
O=C(NC(=S)N1CCOCC1)C12CC3CCC(CC(C3)C1)C2 | / | -5%
SMILES | 15-hLO-2 inh | ALOX12 inhib
CCOC(=O)C1=C(c2ccccc2)NC(=S)NC1c1cc([N+](=O)[O-])ccc1OC (centres undefined) | 25µM* | -20%
Cc1ccc(S(=O)(=O)N(CC(=O)O)c2cccc(Cl)c2)cc1 | / | -2%
CCC(=O)NC(c1cccs1)c1cc([N+](=O)[O-])c2cccnc2c1O (centres undefined) | / | 2.8µM*
COc1ccc(N2CSC3=C(C#N)C(c4cc(OC)c(OC)cc4OC)CC(=O)N3C2)c(OC)c1 (centres undefined) | ? | -14%
CCC(=O)CCC(=O)c1ccc2ccccc2c1 | / | 3%
Cc1cc(/C=N/NC(=O)Cn2c3ccccc3c(=O)c3ccccc32)c(C)n1-c1ccccc1 | 4µM* | 2%
C[C@H]1Cc2c(-c3ccccc3)nc3c(c2CO1)CN(C(=O)c1cc(I)ccc1F)CC3 | / | 1%[11.4 µM]
Cc1cc(C)c2c(=O)n(CC(=O)N3CCC(Cc4ccccc4)CC3)sc2n1 | / | -16%
COc1cc(N=c2ssnc2Cl)cc(OC)c1 | ? | 10µM*
ICCc1ccccc1 | -7% | ?
[C-]#[N+]/C(C#N)=C\c1cc(C(C)(C)C)c(O)c(C(C)(C)C)c1 | 9% | -29%
